According to PubChem BioAssay (Tox21):
Inconclusive results are not listed. Active and inactive are the calls of the source. Calls follow the shape of the dose curve; as a rule, active = well fitted inhibition curve with a large enough effect in the repeat runs; inconclusive = weak or mixed curves; inactive = no such curve, though single readings can be large or run the other way.

Target: Cytochrome P450 2C9 (Homo sapiens) (UniProt P11712)
Test: Cytochrome P450 Family 2 Subfamily C Member 9 (CYP2C9) small molecule antagonists: luciferase reporter qHTS assay (AID 1671198); also: nearly all actives have a fitted effect of over 50% in size
Details: P450-Glo CYP2C9 enzyme assay, luciferin luminescence; series mostly up to 115 µM; activity change, negative = inhibition: at the top concentration
From the text: U.S. Tox21 Program National Center for Advancing Translational Sciences [NCATS] U.S. Environmental Protection Agency [EPA] National Institutes of Environmental Health Sciences [NIEHS] National Toxicology Program [NTP] U.S. Food and Drug Administration [FDA] Tox21 Assay Overview: Cytochrome P450 (CYP) enzymes are membrane-bound hemeproteins that play a key role in metabolism of drugs and xenobiotics. Evaluation of the effect of chemicals on CYP isozymes is useful to minimize the adverse drug reactions and toxicities in drug development process. Tox21 chemicals were tested for their effect on CYP enzyme activities by using P450-Glo (TM) screening systems (Promega Corporation, Madison, WI). These systems provide a luminescent method containing proluciferin substrates and are converted to luciferin products by CYP isozymes. The luciferin products formed are detected with a luciferin detection reagent, and the amount of light produced is proportional to CYP activity. P450-Glo (TM) CYP2C9 screening system (Catalog. No. V9790) was used to detect the compounds that interfere in CYP2C9 activity.
Tox21 Assay Protocol Summary: Two ul of enzyme-substrate mix was dispensed into medium binding white/solid 1536-well plates (Greiner Bio-One North America Inc., Monroe, NC) using a BioRaptr Flying Reagent Dispenser (FRD, Beckman Coulter, Brea, CA). […] The assay plates were incubated at room temperature for 10 min. Then 2 ul of NADPH regeneration solution was added to each well of the assay plates using an FRD and incubated at 37C for 1 h. The reaction was stopped by adding 4 ul of detection reagent using an FRD and after 20 min incubation at room temperature the luminescence signal was measured using a ViewLux plate reader (Perkin Elmer, Shelton, CT). Data were expressed as relative luminescence units.
% is scaled to controls: 0 for no effect and ±100 for the full control effect; potency is read from the fitted curve at half-maximal effect.

Sequence of Cytochrome P450 2C9 (Homo sapiens) (P11712 whole entry, looked up): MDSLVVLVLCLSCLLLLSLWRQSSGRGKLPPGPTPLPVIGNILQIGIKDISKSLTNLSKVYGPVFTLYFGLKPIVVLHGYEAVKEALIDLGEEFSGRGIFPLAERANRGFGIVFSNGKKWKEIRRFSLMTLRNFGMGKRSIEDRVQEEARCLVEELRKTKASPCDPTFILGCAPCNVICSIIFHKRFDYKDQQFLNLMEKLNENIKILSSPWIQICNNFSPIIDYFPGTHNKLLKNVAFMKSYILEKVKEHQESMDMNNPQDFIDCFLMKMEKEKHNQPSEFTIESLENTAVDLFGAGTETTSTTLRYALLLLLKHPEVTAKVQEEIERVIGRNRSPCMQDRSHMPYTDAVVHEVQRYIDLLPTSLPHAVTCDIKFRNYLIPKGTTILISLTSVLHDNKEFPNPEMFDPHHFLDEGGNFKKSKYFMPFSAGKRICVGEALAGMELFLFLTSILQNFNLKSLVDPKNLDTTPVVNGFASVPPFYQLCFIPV

| Compound | activity change, negative = inhibition | Potency |
| --- | --- | --- |
| CCSC(=O)N(CC)CC | -9.45% (inactive) | – |
| O=C(O)c1ccc(O)cc1O | -13.9% (inactive) | – |
| Cc1ccc(N(CCO)CCO)cc1 | – | 39.9 µM (active) |
| O=C(O)c1cc(Cl)cc(Cl)c1O | – | 28.3 µM (active) |
| CNC1CCCN(c2c(F)cc3c(=O)c(C(=O)O)cn(C4CC4)c3c2OC)C1 (stereo not given) | 8.68% [at 53 µM] (inactive) | – |
| CO[C@@H]1[C@@H](OC)[C@H](C)[C@@](O)(CC(=O)O)O[C@H]1[C@H](C)[C@H]1O[C@@]2(CC[C@@](C)([C@H]3CC[C@@](C)([C@@H]4O[C@@H]([C@H]5O[C@](C)(O)[C@H](C)C[C@@H]5C)C[C@@H]4OC4C[C@H](OC)[C@@H](OC)[C@H](C)O4)O3)O2)C[C@H](O)[C@H]1C (stereo not given in full) | -17% [at 53 µM] (inactive) | – |
| COC(=O)C1=C(C)NC(C)=C(C(=O)OC(C)(C)CN(C)CCC(c2ccccc2)c2ccccc2)C1c1cccc([N+](=O)[O-])c1 (stereo not given) | – | 2.45 µM (active) |
| COc1cc(S(=O)(=O)Nc2ccccc2)c(OC)cc1N | – | 35.6 µM (active) |
| O=C1OC(=O)c2c(Br)c(Br)c(Br)c(Br)c21 | 5.29% (inactive) | – |
| O=C(O)/C=C/c1ccc(O)c(O)c1 | -1.44% (inactive) | – |
| CN=C(N)NC(=O)Nc1c(C)cccc1C | -5.19% [at 53 µM] (inactive) | – |
| Oc1cccc2[nH]ccc12 | – | 15.5 µM (active) |
| O=[N+]([O-])C1(Br)COCOC1 | – | 7.1 µM (active) |
| CC(=O)OC(C)C[N+](C)(C)C (stereo not given) | -10.1% [at 53 µM] (inactive) | – |
| O=C(CCS)OCC(COC(=O)CCS)(COC(=O)CCS)COC(=O)CCS | – | 15.9 µM (active) |
| CC1CCCO1 (stereo not given) | -5.82% (inactive) | – |
| O=C(O)CCS | 1.55% (inactive) | – |
| CCC(C)(C)C(=O)O | 6.62% (inactive) | – |
| CCCCCCOC(=O)CCCCC | -10.5% (inactive) | – |
| O=C(O)CCC(=O)OC[C@@H](NC(=O)C(Cl)Cl)[C@H](O)c1ccc([N+](=O)[O-])cc1 | -18.5% [at 53 µM] (inactive) | – |

| Compound | activity change, negative = inhibition | Potency |
| --- | --- | --- |
| CC(C)(C)CCCCCCOC(=O)c1ccccc1C(=O)OCCCCCCC(C)(C)C | -12.3% (inactive) | – |
| CC(=O)c1ccc[nH]1 | -17.2% (inactive) | – |
| Nc1c(Cl)cc(Cl)cc1[N+](=O)[O-] | -8.08% (inactive) | – |
| CC(C)(C(=O)c1cccnc1)c1cccnc1 | -6.97% [at 53 µM] (inactive) | – |
| Cc1cc(CCC(=O)OCCOCCOCCOC(=O)CCc2cc(C)c(O)c(C(C)(C)C)c2)cc(C(C)(C)C)c1O | – | 0.617 µM (active) |
| CCN(Cc1cccc(S(=O)(=O)O)c1)c1ccc(C(=C2C=CC(=[N+](CC)Cc3cccc(S(=O)(=O)O)c3)C=C2)c2ccccc2S(=O)(=O)[O-])cc1 | – | 11.3 µM (active) |
| NC(=O)c1ccccc1[N+](=O)[O-] | 4.28% (inactive) | – |
| COC1CCC=CO1 (stereo not given) | 3.16% (inactive) | – |
| CC(C)COC(=O)COc1cc(Cl)c(Cl)cc1Cl | – | 35.5 µM (active) |
| CC(C)(C)C1(CCc2ccc(Cl)cc2)CO1 (stereo not given) | – | 17.8 µM (active) |
| NC(=O)CCCCC(N)=O | -1.95% (inactive) | – |
| CC(=O)OCC(C)C | -12.4% (inactive) | – |
| CCCCCCCC/C=C\CCCCCCCC(=O)OCCO | – | 18.8 µM (active) |
| C=CCOC(=O)COCCC(C)C | -14.3% (inactive) | – |
| BrC(Br)C(Br)Br | -13.5% (inactive) | – |
| CCOC(=O)c1c(N)sc2c1CCN(Cc1ccccc1)C2 | – | 3.47 µM (active) |
| CCCCCCCC(=O)OCCCCCC | -5.56% (inactive) | – |
| O=C(c1ccccc1)c1ccc(O)cc1 | -13.9% (inactive) | – |
| CC(CO)(CO)C(=O)O | -9.52% (inactive) | – |
| O=C(NS(=O)(=O)/C=C/c1ccccc1)c1ccc(F)cc1Cl | – | 10 µM (active) |
